Experimental findings from PubChem BioAssay AID892 (National Center for Advancing Translational Sciences (NCATS), 2007) are described below.

Molecules are shown by their SMILES. The whole screen tested about 75,000 compounds, of which about 20 (0.03%) were called active. Calls come from the whole dose curve; as a rule, active = well fitted inhibition curve with a large enough effect; inconclusive = small, poorly fitted or top-dose-only effect; inactive = no such curve, though single readings can be large or run the other way. These entries were drawn from the full list.
% is set by controls: 0 for no effect and ±100 for the full control effect.

Sequence of Breast cancer type 1 susceptibility protein (Homo sapiens) (P38398 whole entry, looked up): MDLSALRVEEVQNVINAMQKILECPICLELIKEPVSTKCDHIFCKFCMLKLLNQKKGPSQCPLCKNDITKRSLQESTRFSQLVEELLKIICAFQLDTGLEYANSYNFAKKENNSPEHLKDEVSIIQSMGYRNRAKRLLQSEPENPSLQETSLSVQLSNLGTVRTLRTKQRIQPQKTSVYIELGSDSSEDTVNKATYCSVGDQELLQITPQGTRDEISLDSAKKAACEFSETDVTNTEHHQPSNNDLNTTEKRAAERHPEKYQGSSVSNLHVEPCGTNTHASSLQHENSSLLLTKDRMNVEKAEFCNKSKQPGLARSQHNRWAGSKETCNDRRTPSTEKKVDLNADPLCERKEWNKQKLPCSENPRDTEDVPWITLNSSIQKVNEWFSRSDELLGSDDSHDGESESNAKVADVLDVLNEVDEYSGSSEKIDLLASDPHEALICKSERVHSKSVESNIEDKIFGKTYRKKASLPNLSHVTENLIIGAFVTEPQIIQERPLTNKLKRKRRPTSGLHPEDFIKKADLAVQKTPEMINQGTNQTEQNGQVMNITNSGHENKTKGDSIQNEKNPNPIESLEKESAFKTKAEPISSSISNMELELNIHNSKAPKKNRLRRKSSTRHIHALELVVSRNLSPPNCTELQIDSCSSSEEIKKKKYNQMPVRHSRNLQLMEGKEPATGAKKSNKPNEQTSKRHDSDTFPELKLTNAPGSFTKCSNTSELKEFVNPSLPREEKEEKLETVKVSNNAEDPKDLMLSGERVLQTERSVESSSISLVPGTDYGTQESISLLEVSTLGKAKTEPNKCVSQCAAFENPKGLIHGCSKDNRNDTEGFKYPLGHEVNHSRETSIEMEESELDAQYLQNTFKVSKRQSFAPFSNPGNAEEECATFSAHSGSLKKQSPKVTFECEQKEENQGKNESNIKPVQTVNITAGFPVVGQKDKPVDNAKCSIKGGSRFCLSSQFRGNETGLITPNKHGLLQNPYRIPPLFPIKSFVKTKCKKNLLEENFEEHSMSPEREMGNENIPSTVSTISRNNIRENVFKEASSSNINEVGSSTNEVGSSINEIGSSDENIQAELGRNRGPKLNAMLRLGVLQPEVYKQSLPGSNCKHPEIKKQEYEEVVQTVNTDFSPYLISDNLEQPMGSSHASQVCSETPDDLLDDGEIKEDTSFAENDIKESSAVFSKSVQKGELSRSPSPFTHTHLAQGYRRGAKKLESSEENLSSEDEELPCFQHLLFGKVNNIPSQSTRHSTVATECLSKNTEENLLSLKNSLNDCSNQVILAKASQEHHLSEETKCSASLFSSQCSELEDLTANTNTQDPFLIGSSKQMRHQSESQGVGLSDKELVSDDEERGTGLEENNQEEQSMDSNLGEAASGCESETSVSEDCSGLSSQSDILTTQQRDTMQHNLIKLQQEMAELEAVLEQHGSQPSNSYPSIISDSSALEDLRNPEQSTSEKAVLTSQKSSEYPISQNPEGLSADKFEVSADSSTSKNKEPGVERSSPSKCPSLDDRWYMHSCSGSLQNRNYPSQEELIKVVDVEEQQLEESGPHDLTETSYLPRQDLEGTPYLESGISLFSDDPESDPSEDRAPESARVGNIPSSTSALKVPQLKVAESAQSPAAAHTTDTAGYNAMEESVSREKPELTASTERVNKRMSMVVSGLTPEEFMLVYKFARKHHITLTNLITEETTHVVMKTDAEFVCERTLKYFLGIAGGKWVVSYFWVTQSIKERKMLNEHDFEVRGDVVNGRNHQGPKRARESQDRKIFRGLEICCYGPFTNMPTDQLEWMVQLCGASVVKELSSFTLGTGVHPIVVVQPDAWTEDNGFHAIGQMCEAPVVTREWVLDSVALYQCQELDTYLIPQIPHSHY

The target of the assay is Breast cancer type 1 susceptibility protein (Homo sapiens) (UniProt P38398). Put plainly: qHTS Assay for Inhibitors of BRCT-Phosphoprotein Interaction (Red Fluorophore). Particulars: BRCT-phosphopeptide binding, red fluorescence polarization; series mostly up to 76.9 µM. As to the method:
NIH Molecular Libraries Screening Centers Network [MLSCN]
NIH Chemical Genomics Center [NCGC]
PI Name: Natarajan, Amarnath; University of Texas
A complex of BRCT (C-terminal portion of BRCA1, MW ~35 kDa, His-tagged) and fluorescently labeled pBACH1 phosphorylated 10 aa peptide fragment of BACH1, a helicase implicated in DNA repair, is incubated with library members. Inhibitors of BRCT-pBACH1 binding are detected by a decrease in the fluorescence polarization (FP) of the fluorophore. In order to minimize the effect of fluorescence artifacts and to increase the overall robustness of the screen, the compound library members were incubated in separate reactions with rhodamine-labeled probe-protein complexes. Protein and labeled probes were supplied by Dr. Amarnath Natarajan, Department of Pharmacology and Toxicology, University of Texas Medical Branch Galveston, TX.
Assay Buffer: 16mM Na2HPO4, 4 mM NaH2PO4, 150 mM NaCl, 1 mM EDTA, 1 mM DTT, 0.02% NaN3, and 0.01% Tween 20 at pH 7.3.
Assay Controls: 100 nM TAMRA labeled decapeptide dispensed into columns 3 and 4 to generate negative control (full inhibition of
binding, -100 % activity). 100 nM labeled decapeptide/100 nM protein in columns 1, 2, 5 - 48. Titration of unlabeled decapeptide control (from 10 mM, then 1:2 dilution in duplicate) pin-transferred to column 2, rows 1 to 16. Column 1 is neutral.
Three uL of reagents were dispensed to 1536-well Greiner black solid-bottom plates. Compounds and controls (23 nL) were transferred via Kalypsys PinTool. The plates were incubated for 12 min at room temperature, and then read on ViewLux (Perkin-Elmer) High-throughput CCD imager using BODIPY for the rhodamine-labeled decapeptide probe polarization filter sets. During dispense, reagent bottles were kept submerged into 4 deg C water bath and all liquid lines were covered with aluminum foil to minimize probe and protein degradation. All screening operations were performed on a Kalypsys robotic system (Kalypsys, Inc., San Diego, CA) containing one RX-130 and two RX-90 anthropomorphic robotic arms. The timing and order of assay plates passing through the screening system were adjusted such that each compound library plate was assayed against the fluorescein- and rhodamine-labeled assay systems at immediately adjacent time points.
Regarding `CCOc1ccccc1NC(=O)c1cc(S(=O)(=O)N2CCC3(CC2)OCCO3)ccc1F`, the activity change, negative = inhibition result was “inactive”.
In the case of `COC(=O)CC1C(C)(C)C(OC(C)=O)C2CC3=C4CC(=O)OC(c5ccoc5)[C@]4(C)CCC3[C@@]1(C)C2=O` (some centres undefined) it was “inactive”; in that of `CCOc1cc(CO)ccc1OCC(=O)N1CCCCC1`, “inactive”; in that of `O=C(Nc1nc2cc3c(cc2s1)OCCO3)c1cccc(S(=O)(=O)N2CCOCC2)c1`, “inactive”.
In the case of `CN(C(=O)COc1nnc(-c2cccs2)c(-c2cccs2)n1)c1ccccc1` it was “inactive”; in that of `COCC(C)n1c(SCc2ccc(C(=O)OC)o2)nc2ccccc2c1=O` (centres undefined), “inactive”; in that of `CO[C@H]1COC(=O)[C@@H](OCc2ccccc2)/C=C\[C@H](C)[C@@H](OC)COC(=O)[C@H](OCc2ccccc2)/C=C\[C@@H]1C`, 3% [at 15.4 µM] (inactive).
Then `CCC(c1nnnn1C1CCCC1)N1CCN(C(=O)c2ccco2)CC1` (centres undefined), with “inactive”; and `CC1CCCCN1CC(=O)NCc1ccc2c(c1)OCO2` (centres undefined), with “inactive”; and `O=C(NCc1ccccn1)c1c(O)c2c([nH]c1=O)CCCC2`, with “inactive”.
Take `O=C(CC1OC(=O)c2ccccc21)NC1CCCCC1` (centres undefined): the activity change, negative = inhibition entry was “inactive”.
As for `COc1ccc(-c2nc(CS(=O)CC(=O)NCc3ccccn3)c(C)o2)cc1` (centres undefined), the activity change, negative = inhibition entry was “inactive”.
As to `Cc1nnc(SCc2cc(=O)[nH]c(N3CCN(Cc4ccccc4)CC3)n2)s1`, the activity change, negative = inhibition result was “inactive”.
Turning to `CC(C)NC[C@H](O)c1ccc2ccccc2c1`, the activity change, negative = inhibition result is “inactive”.
In the case of `Cc1nc2nc3c(cn2n1)C(=O)CC(c1ccccc1)C3` (centres undefined) it was “inactive”.
In the case of `COCCCNC(=O)Cn1cc(C(=O)C2CC2)c2ccccc21` it was “inactive”; in that of `CN(c1ccc(C(=O)N2CCc3ccccc3C2)cc1)S(C)(=O)=O`, “inactive”; in that of `COCCCNC(=O)COc1cc(C)c(Cl)c(C)c1`, “inactive”.
As to `Cc1cccc(OCc2nnc(SCC(=O)N3CCN(C(=O)c4ccco4)CC3)n2C)c1C`, the activity change, negative = inhibition result was “inactive”.
Then `CCCOC(=O)Nc1sc2c(c1C(=O)OCC)CCC2`, with “inactive”; and `CCOC(=O)c1cnc(-n2nc(C)cc2C)nc1-n1nc(C)cc1C`, with “inactive”.
For `CN(C(=O)CSc1nnnn1-c1ccccc1)C1CCCCC1`, the activity change, negative = inhibition entry is “inactive”.
Then `Cc1ccc(Cn2ccc(NC(=O)c3cc(C(C)C)on3)n2)cc1`, with “inactive”.
Then `COc1ccccc1N1CCN(C(=O)c2c(-c3c(Cl)cccc3Cl)noc2C)CC1`, with “inactive”; and `Cc1ccccc1NC(=O)Cc1nnc(SCC(=O)N2CCN(c3ccccc3)CC2)n1C`, with “inactive”; and `CCCCCCC(=O)N(O)C1CC(=O)N(c2ccccc2)C1=O` (centres undefined), with “inactive”.
As to `C=CCNC(=O)C12CC3CC(C1)CC(C(=O)NCC=C)(C3)C2`, the activity change, negative = inhibition result is “inactive”.
In the case of `COC(=O)N1CCC2(CCCN(c3ccncc3)C2)CC1` it was “inactive”; in that of `O=C1NC(c2cc3c(cc2Cl)OCO3)Oc2ccccc21` (centres undefined), “inactive”.
